Among the data in PubChem BioAssay (NCATS) are max response, Potency and outcome values, retold here.

Inconclusive results are not listed. Unmarked numbers belong to inactive results. Calls of active or inactive are those of the source. The call rests on the fitted dose curve; in most records, active means well fitted inhibition curve with a large enough effect; inconclusive means small, poorly fitted or top-dose-only effect; inactive means flat fitted curve, though single readings scatter.
On the % scale 0 is the no-effect control and ±100 the full control effect; potency means the concentration at half of the fitted maximal effect.

This test has as its system KB-3-1. In words: Cytotoxic Profiling of Annotated Libraries Using Quantitative High-Throughput Screening (AID 1296008). Further: nearly all actives have a fitted effect of over 60% in size. Particulars: Five cell lines viability, CellTiter-Glo ATP luminescence, 48-72 h; max response: active compounds read low. The gist of the method:
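Compounds were pin-transferred onto cells and incubated 48 or 72 hr at 37 degree Celsius, 95% humidity. CellTiter-Glo was added, plates sat 10 min at room temperature, then ATP-coupled luminescence was imaged as the viability read-out.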
`COc1cc(Br)c(S(=O)(=O)Nc2ccc(C(F)(F)F)c(O[C@@H]3CCN(C)C3)c2)cc1OC`: the max response was -11.3%.
Consider `NC(=O)Nc1cc(-c2cccc(F)c2)sc1C(=O)NC1CCCNC1` (centres undefined), for which the Potency is 580 nM (active).
For `CC1(C)CCC2(C(=O)OC3OC(CO)C(O)C(O)C3O)CCC3(C)C(=CCC4C5(C)CCC(O)C(C)(C(=O)O)C5CCC43C)C2C1O` (centres undefined), the max response is 1.65%.
`Cc1[nH]nc(C(F)(F)F)c1Cc1sc2c(c1C(=O)N1C[C@](C)(O)CO1)c(=O)n(C)c(=O)n2C(C)C`: the max response was 1.3%.
As to `CC(=O)O[C@H]1C(=O)[C@@]2(C)[C@H]([C@H](OC(=O)c3ccccc3)[C@]3(O)C[C@H](OC(=O)[C@H](O)[C@@H](NC(=O)c4ccccc4)c4ccccc4)C(C)=C1C3(C)C)[C@]1(OC(C)=O)CO[C@@H]1C[C@@H]2O`, the Potency is 9.8 nM (active).
For `C/C=C/C=C/C=C/C(=O)OC1C=C(C=O)C(O)(C(=O)O)C2(C)CCCC(C)(C)C12` (centres undefined), the max response is 7.06%.
With `CCOc1cc(N2CCC(O)CC2)ccc1Nc1ncc2c(n1)N(C1CCCC1)CCC(=O)N2C`, the Potency was 7310 nM (active).
For `C/C=C(\C)C(=O)OCC1OC(OC2OC(COC(=O)/C(C)=C/C)C(OC3OC(CO)C(OC(=O)/C(C)=C/C)C(OC(=O)/C(C)=C/C)C3O)C(O)C2O)C(O)C(O)C1OC1OC(CO)C(OC(=O)/C(C)=C/C)C(OC(=O)/C(C)=C/C)C1O` (centres undefined), the max response is -4.08%.
As to `Cc1cc(C)c(Nc2ccnc(Nc3ccc(C#N)cc3)n2)c(C)c1`, the Potency is 20600 nM (active).
As to `CC1(C)[C@@H](O)CC[C@]2(C)[C@H]3CC=C4[C@@H]5C[C@](C)(C(=O)O)CC[C@]5(C)CC[C@@]4(C)[C@]3(C)CC[C@@H]12`, the max response is 8.76%.
For `C#CC[C@H](c1nc2cc(Cl)ccc2c(=O)n1Nc1ccccc1)N(CCCN)C(=O)c1cccc(Cl)c1F`, the Potency is 920 nM (active).
Turning to `c1cn2cc(-c3ccc4cn[nH]c4c3)nc(Nc3ccc(N4CCOCC4)cc3)c2n1`, the max response is 3.1%.
On to `CC1CCC2(C(=O)O)CCC3(C)C(=CCC4C5(C)CCC(OC(=O)/C=C/c6ccccc6)C(C)(C)C5CCC43C)C2C1C` (centres undefined), for which the max response is 3.54%.
On to `NC(=O)c1cccc2cn(-c3ccc(C4CCCNC4)cc3)nc12` (centres undefined), for which the max response is -7.35%.
In the case of `Nc1nc2c(c(=O)[nH]1)C[C@@H](CCc1ccc(C(=O)N[C@@H](CCC(=O)O)C(=O)O)cc1)CN2`, the Potency is 58 nM (active).
Regarding `CC/C=C\C/C=C\C/C=C\CCCCCCCC(=O)OCC(O)COC1OC(CO)C(O)C(O)C1O` (centres undefined), the outcome was inactive.
As to `Cn1c(=O)n(-c2ccc(C(C)(C)C#N)cc2)c2c3cc(C#Cc4cccnc4)ccc3ncc21`, the Potency is 142 nM (active).
With `Cn1cc(S(=O)(=O)c2ccc(Cl)cc2)c2cccc(N3CCNCC3)c21`, the Potency is 20600 nM (active).
`CC[C@H](CO)Nc1nc(NCc2ccc(-c3ccccn3)cc2)c2ncn(C(C)C)c2n1`: the Potency is 116 nM (active).
`CC1OC2OC(=O)C3(C)CC4=C(CO)C5=C(CC(=O)C4(C)C(C1=O)C23)C(C)(C)OC(=O)C5` (centres undefined): the max response was 2.12%.
In the case of `CCN1CCN(Cc2ccc(Nc3ncc(F)c(-c4cc(F)c5nc(C)n(C(C)C)c5c4)n3)nc2)CC1`, the Potency was 6510 nM (active).
For the compound `CC1=C(C(=O)O[C@@H]2O[C@H](COC3OCC(O)C(O)C3O)[C@@H](O)[C@H](O)[C@H]2O)C(C)(C)CCC1` (some centres undefined), the max response is -5.04%.
`C[C@@H](Oc1cc(-n2cnc3ccc(OC4CCN(C)CC4)cc32)sc1C(N)=O)c1ccccc1C(F)(F)F`: the Potency was 9.2 nM (active).
Regarding `CC1(C)CC2C=C(C(=O)O)C3COC(=O)C(O)(CO)C23C1` (centres undefined), the compound was classed as inactive.
In the case of `COC1CC(O[C@H]2CC[C@@]3(C)C(=CC[C@]4(O)C3[C@H](OC(C)=O)[C@@H](OC(=O)c3ccccc3)[C@]3(C)[C@@H](C(C)=O)CC[C@@]34O)C2)OC(C)C1OC1CC(OC)C(OC2CC(OC)C(OC3OC(C)C(OC4OC(CO)C(O)C(O)C4O)C(OC)C3O)C(C)O2)C(C)O1` (some centres undefined), the max response is 0.0608%.
Regarding `C[C@@H]1C[C@H]2O[C@@H]2/C=C\C=C\C(=O)Cc2c(Cl)c(O)cc(O)c2C(=O)O1`, the Potency was 1100 nM (active).
Turning to `CC(=O)OC1C(=O)C2(C)C(O)CC3OCC3(OC(C)=O)C2C(OC(=O)c2ccccc2)C2(O)CC(OC(=O)C(O)C(NC(=O)c3ccccc3)c3ccccc3)C(C)=C1C2(C)C` (centres undefined), the Potency is 8.2 nM (active).
On to `C=CC1C(OC2OC(CO)C(O)C(O)C2O)OC=C(C(=O)OC)C1CC1CC(=O)CC(CCc2ccc(O)cc2)O1` (centres undefined), for which the max response was 0.837%.
As to `COC(=O)CCc1cc2ccoc2c(OC)c1O[C@@H]1O[C@H](CO)[C@@H](O)[C@H](O)[C@H]1O`, the compound was called inactive.
Consider `C=C1C(=O)O[C@@H]2C/C(C)=C\C(=O)/C=C(\C)[C@@H](OC(=O)/C(C)=C\C)[C@H](O)[C@@H]12`, for which the Potency was 11400 nM (active).
For the compound `C[C@@H]1C(=O)O[C@H]2[C@@H](O)C34[C@H]5C[C@@H](C(C)(C)C)C36[C@@H](OC(=O)[C@@H]6O)O[C@@]4(C(=O)O5)[C@@]12O` (some centres undefined), the max response is -6.44%.
Consider `COc1cc(C(=O)NC2CCN(C)CC2)c(F)cc1Nc1ncc2c(n1)N(C1CCCC1)CC(F)(F)C(=O)N2C`, for which the Potency was 10.3 nM (active).
Same read-out and setting: the result for `CN(C)c1nc(NC2CCC(NCCc3ccc(Br)cc3OC(F)(F)F)CC2)nc2ccccc12` (centres undefined) reads 4610 nM (active); that for `O=C(O)/C=C/c1ccc(-c2ccc(O)c(C34CC5CC(CC(C5)C3)C4)c2)cc1`, 2060 nM (active); that for `NCc1ccc(Nc2ncc(F)c(Nc3ccccc3)n2)cc1`, 8200 nM (active).
Still for that read-out and setting: under `Cc1cc(O)c(-c2ccc([C@@H](C)CN(C)C)cc2)c2c1[nH]c(=O)c1sccc12` stands 46.1 nM (active); under `O=C(c1ccc(/C=C/c2n[nH]c3ccccc23)cc1)N1CCNCC1`, 5800 nM (active); under `CCCCc1nc2cc(/C=C/C(=O)NO)ccc2n1CCN(CC)CC`, 1460 nM (active).
On the same count and under the same terms, under `CN1CCN(Cc2ccc(-c3cnc4[nH]cc(-c5ccc6[nH]ccc6c5)c4c3)cc2)CC1` stands 9200 nM (active).
